ATXN2 expr inh: reduces ATXN2 reporter expression in HEK-293 cells. HEK-293 ATXN2-luciferase reporter, luminescence, 24 h. Potency, µM (series often up to 57 µM), without a hit: top-dose activity change, negative = inhibition, most hits filed as inhibitors. hit rate 0.72% among 360,000. AID 1745845; further: potency means the concentration at half of the fitted maximal effect; on the % scale 0 is the no-effect control and ±100 the full control effect; nearly all actives have a fitted effect of over 55% in size
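ATXN2-luciferase reporter cells (luciferase flanked by upstream and downstream ATXN2 gene portions) were treated 24 h at 37 °C with compounds at up to 57 uM. SteadyGlo luminescence gave expression; GF-AFC fluorescence gave viability.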
D3 antag: D3 dopamine receptor (human) antagonism | P35462 | D3R cells, DiscoveRx beta-arrestin luminescence, antagonist mode; hits give low values | max response, negative = inhibition, % | hit rate 2.5% among 360,000 | AID 652054; in the data active means max response below about -50%; inconclusive means no clear call, values can overlap the other calls; further: on the % scale 0 is the no-effect control and ±100 the full control effect
Target sequence (P35462 whole entry, looked up): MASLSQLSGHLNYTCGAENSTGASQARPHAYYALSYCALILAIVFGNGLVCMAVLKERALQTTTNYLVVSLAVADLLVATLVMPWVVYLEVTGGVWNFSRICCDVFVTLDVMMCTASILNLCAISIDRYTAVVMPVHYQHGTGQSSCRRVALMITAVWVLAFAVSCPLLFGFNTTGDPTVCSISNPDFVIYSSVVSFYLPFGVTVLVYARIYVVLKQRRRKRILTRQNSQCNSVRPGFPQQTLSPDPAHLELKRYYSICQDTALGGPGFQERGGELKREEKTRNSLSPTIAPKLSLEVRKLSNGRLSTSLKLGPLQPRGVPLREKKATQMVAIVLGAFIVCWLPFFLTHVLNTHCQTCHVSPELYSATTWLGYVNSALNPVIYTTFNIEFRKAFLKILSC
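Cells plated overnight at 1500 cells/well, then exposed to library compounds with dopamine controls for 90 minutes at 37 degrees C. DiscoveRx reagent added for 30–60 minutes at room temperature; luminescence read, quantitative HTS format.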
TGFb SMAD3 inh: blocks TGF-b signaling. HepG2 CAGA-GFP TGF-b/SMAD3 reporter, GFP fluorescence, 18 h; TGF-beta stimulated, 500 pg/mL final. Potency, µM (doses to about 46.1 µM), for the others: top-dose activity, negative = inhibition, actives largely listed as inhibitors. hit rate 1.2% among 410,000; further: potency means the concentration at half of the fitted maximal effect; on the % scale 0 is the no-effect control and ±100 the full control effect; nearly all actives have a fitted effect of over 65% in size
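HEPG2 CAGA-GFP cells (1000/well, DMEM with 1% FBS) were pre-incubated 2 h at 37 degrees C, given compound by pin tool, then stimulated with TGF-beta at 500 pg/mL final for 18 h before per-cell GFP fluorescence imaging.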
S2 tox: reduces viability in counter-screen for ATXN expression inhibitors. Potency, µM (titrated, usually from 56.7 µM), hits mostly cytotoxic. S2 cells (HEK-293 line with an ATXN2-luciferase reporter) viability, CellTiter-Fluor protease fluorescence, 24 h. hit rate 0.49% among 400,000. AID 651635; further: potency means the concentration at half of the fitted maximal effect; nearly all actives have a fitted effect of over 40% in size
D3 ag: D3 dopamine receptor (human) agonism | D3R DiscoveRx beta-arrestin cells, luminescence, 90 min | max activation, % | hit rate 0.58% among 410,000; in the data active means max activation above about 30%; further: 0% is about no effect
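Cells at 1500/well, incubated overnight, then treated with pinned compounds (dopamine as control) for 90 min at 37 degrees C. DiscoveRx reagent added for 30 - 60 minutes at room temperature; luminescence read.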
HepG2 tox: HepG2 cytotoxicity, counter-screen for TGF-b inhibitors. HepG2 CAGA-GFP viability, ATP luminescence, 18 h. Potency, µM (titrated, usually from 46.1 µM), inactives show top-dose activity change, negative = cytotoxicity, hits mostly cytotoxic. hit rate 0.76% among 410,000; further: potency means the concentration at half of the fitted maximal effect
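CellTiter-Glo luminescence gave cytotoxicity after 18 hours at 37 degrees C. The cells were HepG2 CAGA-GFP in 1% FBS DMEM, stimulated with 500 pg/mL TGF-beta after compound addition. %Activity was normalised to no-cell wells (complete cell-killing) and DMSO (no toxicity), and curves were fitted and classified.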
Numbers without * were called inactive; i = inactive; u = inconclusive; x = not tested or not shown. Sampled rows, rich in hits. Any-hit rate of the full collection: about 4.8%. Unless noted, the call rests on the fitted dose curve; in most records, active means well fitted curve in the direction sought with a large enough effect; inconclusive means small, poorly fitted or top-dose-only effect, or another doubt; inactive means no such curve, though single readings can be large; an effect the other way counts as inactive or inconclusive.

SMILES	ATXN2 expr inh	D3 antag	TGFb SMAD3 inh	S2 tox	D3 ag	HepG2 tox
Cc1cccc(C(=O)NC(=S)Nc2ccc(Cc3ccncc3)cc2)c1	-8%	-78*	u	i	2	-29%
COc1ccc(C(=O)NCC2Cc3cc(C)cc(-c4nc5ccccc5s4)c3O2)c(OC)c1OC (stereo not given)	x	x	x	i	x	x
Cc1ccc(S(=O)(=O)Nc2ccc(O)c3cccnc23)cc1	22µM*	-10	u	u	8	-161%
Cc1ccccc1Nc1sc(C(=O)c2ccc(F)cc2)c(N)c1C(=O)NCCc1ccccc1	-29%	x	u	u	-7	13µM*
CCS(=O)(=O)c1ncc(Cl)c(C(=O)N(Cc2ccccc2)c2ccc(OC)cc2)n1	x	x	3.2µM*	x	-24	3.2µM*
C=CCOc1ccc(C[C@H](N)C(=O)NC[C@H]2O[C@@H](n3cnc4c(N)ncnc43)[C@H](O)[C@@H]2O)cc1	-5%	-13	-13%	i	-9	1%
O=C1C=CC(=O)N1CCNc1ncc(C(F)(F)F)cc1Cl	25µM*	-113*	13µM*	x	-12	11µM*
COc1ccc(-c2cc(C(F)(F)F)n3nc(C(=O)Nc4sc5c(c4C(=O)OC(C)C)CCC(C)C5)cc3n2)cc1 (stereo not given)	-3%	x	4%	i	4	5%
COc1cc(OC)cc(C(=O)NC(=S)NNC(=O)Cc2cccs2)c1	x	20	-13%	i	2	-21%
CCC(=O)N1CCc2cc(Br)cc(S(=O)(=O)CCC(=O)N3CCN(c4ccccc4F)CC3)c21	1%	x	4%	i	-11	12%
COc1cccc(Nc2ccc3cc(S(=O)(=O)N4CCC(C)CC4)ccc3n2)c1	-31%	x	u	u	16	-30%
CS(=O)(=O)c1nc(S(=O)(=O)c2ccc(Cl)cc2)c(N2CCN(CCO)CC2)s1	6%	-13	-16%	i	-6	3%
COc1ccc(CCNc2nc(-c3ccc(OC)c(OC)c3)cc(C(F)(F)F)n2)cc1OC	u	x	u	u	38*	-21%
CCc1nc2ccc(C(=O)Nc3cc(-c4ccccc4)ccc3OC)cn2c1N(CC)Cc1cccc(Br)c1	4%	36	-9%	u	5	-20%
O=C(c1[nH]ncc1-c1ccccc1)C1CO1 (stereo not given)	1%	-14	-14%	i	12	13µM*
O=C(O)c1ccc(C=NNC(=O)c2cccc3ccccc23)cc1	4%	-11	-22%	i	-9	3%
COc1cc2nc(CCc3nc4cc(OC)c(OC)cc4[nH]3)[nH]c2cc1OC	x	x	-21%	x	x	-10%
CCN1CCC(n2cc(CNc3cc(Cl)c4ncc(C#N)c(Nc5ccc(F)c(Cl)c5)c4c3)nn2)CC1	-19%	x	x	x	x	x
Cc1nc(CCN2C(=O)c3ccccc3C2=O)cs1	4%	-8	5%	i	-6	3%
NC(=O)CN1CCN(c2cccc(Cl)c2)CC1	0%	1	6%	i	7	9%
COCCNC(=O)C1(C)CCCN(Cc2ccc(C)c3ccccc23)C1 (stereo not given)	u	-52*	-29%	u	-11	-35%
OC(COc1cccc2ccccc12)CN1CCN(c2ccccc2Cl)CC1 (stereo not given)	x	-81*	-21%	i	27	-11%
CC1=NNC(=O)/C1=C\c1cn(-c2ccccc2)nc1-c1ccc(Cl)cc1	13µM*	u	3.5µM*	x	7	-94%
CCc1nn2c(=O)cc(COC(=O)c3ccccc3NC(=O)C3CCCCC3)nc2s1	x	x	12%	x	-3	4%
COc1cccc(C(=O)Nc2ccc3nc4n(c(=O)c3c2)CCCC4)c1	2%	10	3%	i	22	1%
SMILES	ATXN2 expr inh	D3 antag	TGFb SMAD3 inh	S2 tox	D3 ag	HepG2 tox
CC(C)C(=O)N1CCC1(C)C(=O)NS(=O)(=O)c1cccs1 (stereo not given)	-2%	-63*	5%	i	-9	-1%
S=c1[nH]nc(-c2ccc(Cl)cc2Cl)n1-c1ccc2c(c1)OCCO2	9%	-4	1%	u	-15	11%
COc1ccc(C(NC(=O)C2CCN(CCOc3ccc(Cl)cc3)CC2)c2cccs2)cc1 (stereo not given)	-24%	-81*	u	u	-18	-61%
COc1ccc(CCC(=O)NCc2nc3cccnc3n2Cc2ccc(OC)cc2)cc1	x	x	-18%	x	-9	-33%
O=C(NC(NC(=S)Nc1c(Cl)cc(Cl)cc1Cl)C(Cl)(Cl)Cl)OCc1ccccc1 (stereo not given)	-18%	-76*	u	i	1	-26%
Cc1cccc(C)c1NC(=O)c1ccc(-c2cc(F)ccc2F)o1	-13%	-57*	u	u	-21	-14%
CN(C)c1ccc(/C=C/c2cc3ccccc3cn2)cc1	x	x	11µM*	x	x	-45%
Cc1ccc(NC(=S)NC(=O)c2ccc(F)cc2)cc1S(=O)(=O)Nc1cccc(Cl)c1	u	-60*	-29%	u	-19	-24%
CC(C)(C)Cc1c(-c2cccc(Cl)c2)nc2ccc(Br)cn12	14%	-109*	-12%	i	-16	-45%
Cc1cccc(S(=O)Cc2ccc(C(=O)NC3CCCCCC3)o2)c1 (stereo not given)	x	x	9%	x	1	-3%
COCCCNCCOc1cc(C(C)C)ccc1C	-6%	-66*	-4%	i	-4	-22%
CCc1ccc(NC(=O)N2CCOc3ccc(Cl)cc32)cc1	x	x	-10%	x	-11	-60%
COc1cccc(/C=N/n2c(N)nc3ccccc32)c1OC	41%	38	u	i	30*	-31%
O=C(NC1CC2CCCC(C1)N2S(=O)(=O)c1ccccc1)c1ccco1 (stereo not given)	-9%	-20	12%	i	-6	0%
CCCCOC(=O)c1ccc(NC(=O)c2ccc3c(c2)CCN3S(=O)(=O)c2ccccc2)cc1	x	x	-1%	x	-9	-11%
Nc1sc2c(c1C(=O)NC1CCS(=O)(=O)C1)CCC2 (stereo not given)	-6%	-23	-3%	i	6	10%
COc1ccc(Nc2nc3c(S(=O)(=O)c4ccc(Br)cc4)nnn3c3ccsc23)c(OC)c1	x	x	18%	x	-6	-6%
COc1ccc(CC(N)c2csc(NC(=O)c3ccccc3)n2)cc1 (stereo not given)	-24%	16	-7%	u	5	-35%
COc1ccc(OC)c(N(CCN2C(=O)c3ccccc3C2=O)C(=O)CCl)c1	x	13	u	1.6µM*	1	-56%

Compound activity: PubChem BioAssay, National Center for Advancing Translational Sciences (NCATS)
